Measured values as given in PubChem BioAssay (EPA / NIEHS).
Active and inactive are the calls of the source. The calls were made as follows: active = hit-call score of the fitted dose curve at least 0.9, where 1 is the maximum; inactive = score below 0.9.

Read-out: Monocyte Chemoattractant Protein-1 (MCP1), CCL2 (gene 6347)
Assay: BSK_4H_MCP1: BioMAP Diversity Plus: 4H Assay for Monocyte Chemoattractant Protein-1 (MCP1) Biomarker Activity (AID 2283018)
Conditions: primary human endothelial cells (HUVEC); actives raise or lower the signal
Method: BSK_4H is a cell-based, multiplexed-readout assay that uses umbilical vein endothelium, a human vascular primary cell, with measurements taken at 24 hours after chemical dosing in a 96-well plate.BSK_4H_MCP1 is an assay component measured in the BSK_4H assay. It measures MCP-1 antibody related to regulation of gene expression using ELISA technology.Data from the assay component BSK_4H_MCP1 was analyzed into 1 assay endpoint. This assay endpoint, BSK_4H_MCP1, was analyzed with bidirectional fitting relative to DMSO as the negative control and baseline of activity. Using a type of binding reporter, gain or loss-of-signal activity can be used to understand changes in the signaling as they relate to the gene CCL2. Furthermore, this assay endpoint can be referred to as a primary readout, because this assay has produced multiple assay endpoints where this one serves a signaling function. To generalize the intended target to other relatable targets, this assay endpoint is annotated to the cytokine intended target family, where the subfamily is chemotactic factor.
The levels of cell surface (or secreted, indicated by the prefix "s") biomarker endpoints were measured by ELISA. Overt cytotoxicity to cells in confluent adherent cultures (all systems other than the BT system) was assessed by measuring total protein levels using sulforhodamine B (SRB) staining in parallel cultures at the time of biomarker measurements, indicated as SRB endpoints. For proliferation assays for adherent cell types, individual cell types are cultured at sub-confluence and relative cell numbers quantified by SRB staining at time points optimized for each system (48 h: 3C and CASM3C systems; 72 h: BT and HDF3CGF systems; 96 h: SAg system). SRB was performed by staining cells with 0.1% SRB after fixation with 10% TCA and reading wells at 560 nm.Viability and proliferation of PBMC (T cells) was quantified by Alamar Blue reduction for the SAg and BT systems. For PBMC viability (referred to as PBMC Cytotoxicity within the assay endpoint names), cells were plated (75,000/well in a 96-well plate) and then chemical samples added for 1 h before addition of activators, SEB and TSST-1 (20 ng/mL final concentration each). Cells were incubated for 90 h. Then, Alamar Blue (20 uL/well) (Invitrogen, Cat DAL1100) was added for 6 h, and the plates were read with a fluorescence microplate reader at 546/580 nm (excitation/emission). For PBMC proliferation, cells were plated and activated as above but incubated for only 16 h prior to addition of Alamar Blue. Plates were read after 6 h.

Compound	outcome	AC50
CCCOc1nn(C(=O)NS(=O)(=O)c2ccccc2C(=O)OC)c(=O)n1C	inactive	–
CN(C)NC(=O)CCC(=O)O	inactive	–
CCCCOC(=O)c1ccccc1C(=O)O	inactive	–
CNC(=O)ON=C(C)SC	inactive	–
CN(C)C(=O)Nc1cccc(C(F)(F)F)c1	inactive	–
CN1COCN(Cc2cnc(Cl)s2)C1=N[N+](=O)[O-]	inactive	–
Nc1nc(N)nc(NC2CC2)n1	inactive	–
C#CC(C)(C)NC(=O)c1cc(Cl)cc(Cl)c1	inactive	–
CN(C)[C@@H]1C(=O)C(C(N)=O)=C(O)[C@@]2(O)C(=O)C3=C(O)c4c(O)cccc4[C@@](C)(O)[C@H]3[C@H](O)[C@@H]12	inactive	–
COc1cccc(C(=O)NN(C(=O)c2cc(C)cc(C)c2)C(C)(C)C)c1C	inactive	–
CSC1=N[C@@](C)(c2ccccc2)C(=O)N1Nc1ccccc1	–	27.8 µM (active)
CCCSP(=O)(OCC)SCCC	inactive	–
C#CCC1=C(C)C(OC(=O)C2C(C=C(C)C)C2(C)C)CC1=O (stereo not given)	–	20.6 µM (active)
CCOP(=S)(Oc1cnc(C(C)(C)C)nc1)OC(C)C (stereo not given)	–	33.4 µM (active)
C[N+]1(C)CCCCC1	inactive	–
CCC(CC)Nc1c([N+](=O)[O-])cc(C)c(C)c1[N+](=O)[O-]	–	22.4 µM (active)
Cc1ccn2nc(S(=O)(=O)Nc3c(F)cccc3F)nc2n1	inactive	–
CCOP(=S)(OCC)OC(Cl)C(Cl)(Cl)Cl (stereo not given)	inactive	–
CCOP(=S)(OCC)SCCSCC	inactive	–
CCOP(=S)(OCC)Oc1cc(C)nc(C(C)C)n1	inactive	–

Compound	outcome	AC50
CCc1cccc(CC)c1N(COC)C(=O)CCl	–	22 µM (active)
Cc1cc(C2CC2)nc(Nc2ccccc2)n1	–	17.8 µM (active)
CNC(=O)ON=C(SC)C(=O)N(C)C	inactive	–
Nc1c(Cl)cc([N+](=O)[O-])cc1Cl	inactive	–
O=c1ccc(=O)[nH][nH]1	inactive	–
C[Si](Cn1cncn1)(c1ccc(F)cc1)c1ccc(F)cc1	inactive	–
CCOP(=S)(OCC)Oc1ccc([N+](=O)[O-])cc1	–	25.2 µM (active)
CON=C(C(=O)OC)c1ccccc1CON=C(C)c1cccc(C(F)(F)F)c1	–	2.81 µM (active)
CCOC(=O)COc1cc(-c2nn(C)c(OC(F)F)c2Cl)c(F)cc1Cl	–	10.1 µM (active)
CC(C)N(C(=O)SCC(Cl)=C(Cl)Cl)C(C)C	–	32.2 µM (active)
CCOP(=O)(OCC)Oc1cc(C)nc(C(C)C)n1	inactive	–
CCC(=NOC/C=C/Cl)C1=C(O)CC(C2CCOCC2)CC1=O (stereo not given)	inactive	–
CCC(=O)Nc1ccc(Cl)c(Cl)c1	inactive	–
CC(C)=CC1C(C(=O)OCN2C(=O)C3=C(CCCC3)C2=O)C1(C)C (stereo not given)	inactive	–
CCOP(=O)(SC(C)CC)N1CCSC1=O (stereo not given)	inactive	–
CCNc1nc(Cl)nc(NC(C)(C)C#N)n1	inactive	–
CCCCN(CC)c1c([N+](=O)[O-])cc(C(F)(F)F)cc1[N+](=O)[O-]	inactive	–
COc1cc(OC)nc(Sc2cccc(Cl)c2C(=O)O)n1	inactive	–
COP(=O)(OC)OC(Br)C(Cl)(Cl)Br (stereo not given)	–	30.1 µM (active)
CCOC(=O)CC(SP(=O)(OC)OC)C(=O)OCC (stereo not given)	inactive	–
